What all share (assay): DAPPL (digital affinity profiling via proximity ligation, sequencing); 10 mM Tris-HCl pH 7.5, 50 mM NaCl, 1 mM DTT, 4% glycerol, room temperature, 30 min; GST-TFs on glutathione beads, 16-mer random dsDNA library, 0.1% formaldehyde crosslink after washing; high values mean tight binding
One assay addresses T1, FEV (Homo sapiens, UniProt Q99581 1-238).
T1 sequence: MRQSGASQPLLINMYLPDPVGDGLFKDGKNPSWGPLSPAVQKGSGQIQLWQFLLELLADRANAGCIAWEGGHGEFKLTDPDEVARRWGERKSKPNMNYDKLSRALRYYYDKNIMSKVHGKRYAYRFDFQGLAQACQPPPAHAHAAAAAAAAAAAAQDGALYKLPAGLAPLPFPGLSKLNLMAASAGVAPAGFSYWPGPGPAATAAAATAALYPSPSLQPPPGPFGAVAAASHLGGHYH
The settings on record: protein: recombinant; tags: N-terminal GST; dsDNA, one strand shown. In short, it runs like this: (§1)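 Binding signal is each hexamer's read frequency for a factor divided by its frequency in the tag-only sample. The factors were GST-fused human transcription factors from yeast, captured on glutathione beads, DNA-barcoded and pooled with that sample. Pools were incubated with 200 nmole of a random double-stranded 16-mer DNA library in Tris/NaCl/DTT/glycerol buffer at room temperature for 30 min, then washed, crosslinked with 0.1% formaldehyde, proximity-ligated with BsaI/T4 ligase (1 h, 37 °C), PCR-amplified and sequenced on an Illumina NextSeq500.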

For the next assay, the target named is ETV5 (Homo sapiens, UniProt P41161 1-510). The note with it: protein: recombinant; tags: N-terminal GST; dsDNA, one strand shown. The gist of the method:
as §1

For another assay, the target named is HSF1 (Homo sapiens, UniProt Q00613 1-529). The settings on record: protein: recombinant; tags: N-terminal GST; chain copies: 3; dsDNA, one strand shown. The gist of the method: as §1
The target in another assay is T2, SPIC (Homo sapiens, UniProt Q8N5J4 1-248).
T2 sequence: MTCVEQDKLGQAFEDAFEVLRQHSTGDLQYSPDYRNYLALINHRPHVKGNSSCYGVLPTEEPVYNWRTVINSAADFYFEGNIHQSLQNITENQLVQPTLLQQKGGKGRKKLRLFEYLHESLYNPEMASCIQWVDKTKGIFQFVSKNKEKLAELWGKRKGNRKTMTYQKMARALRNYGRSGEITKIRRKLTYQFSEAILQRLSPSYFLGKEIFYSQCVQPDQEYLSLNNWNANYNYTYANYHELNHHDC
The settings on record: protein: recombinant; tags: N-terminal GST; dsDNA, one strand shown. In short, it runs like this:
as §1

The next assay concerns the target ELF4 (Homo sapiens, UniProt Q99607 1-663). The note with it: protein: recombinant; tags: N-terminal GST; dsDNA, one strand shown. The gist of the method: as §1
For a further assay, the target named is T3, ELK4 (Homo sapiens, UniProt P28324-2 1-405).
T3 sequence: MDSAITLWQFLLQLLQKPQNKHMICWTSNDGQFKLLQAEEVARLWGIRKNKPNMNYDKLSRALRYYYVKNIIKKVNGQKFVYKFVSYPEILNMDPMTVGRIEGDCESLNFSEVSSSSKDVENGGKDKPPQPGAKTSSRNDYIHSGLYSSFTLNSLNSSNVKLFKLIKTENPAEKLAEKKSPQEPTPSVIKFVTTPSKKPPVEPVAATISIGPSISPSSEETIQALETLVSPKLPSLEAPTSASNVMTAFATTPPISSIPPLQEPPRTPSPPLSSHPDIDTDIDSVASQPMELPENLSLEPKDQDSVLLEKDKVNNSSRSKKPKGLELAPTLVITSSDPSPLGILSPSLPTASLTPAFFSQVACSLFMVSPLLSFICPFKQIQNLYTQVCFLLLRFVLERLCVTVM
The settings on record: protein: recombinant; tags: N-terminal GST; dsDNA, one strand shown. The gist of the method: as §1

For another assay, the target named is T4, ETV2 (Homo sapiens, UniProt O00321 1-342).
T4 sequence: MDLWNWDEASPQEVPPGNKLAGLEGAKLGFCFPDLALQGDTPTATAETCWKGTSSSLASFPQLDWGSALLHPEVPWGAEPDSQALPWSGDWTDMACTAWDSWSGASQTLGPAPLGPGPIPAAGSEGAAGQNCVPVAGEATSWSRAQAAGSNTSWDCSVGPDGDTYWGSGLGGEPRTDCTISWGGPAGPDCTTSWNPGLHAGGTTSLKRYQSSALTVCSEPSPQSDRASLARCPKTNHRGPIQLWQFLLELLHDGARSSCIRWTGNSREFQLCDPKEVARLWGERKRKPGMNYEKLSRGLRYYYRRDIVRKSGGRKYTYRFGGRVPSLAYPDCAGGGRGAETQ
The settings on record: protein: recombinant; tags: N-terminal GST; dsDNA, one strand shown. The gist of the method:
as §1

A further assay addresses T5, ELF3 (Homo sapiens, UniProt P78545 1-371).
T5 sequence: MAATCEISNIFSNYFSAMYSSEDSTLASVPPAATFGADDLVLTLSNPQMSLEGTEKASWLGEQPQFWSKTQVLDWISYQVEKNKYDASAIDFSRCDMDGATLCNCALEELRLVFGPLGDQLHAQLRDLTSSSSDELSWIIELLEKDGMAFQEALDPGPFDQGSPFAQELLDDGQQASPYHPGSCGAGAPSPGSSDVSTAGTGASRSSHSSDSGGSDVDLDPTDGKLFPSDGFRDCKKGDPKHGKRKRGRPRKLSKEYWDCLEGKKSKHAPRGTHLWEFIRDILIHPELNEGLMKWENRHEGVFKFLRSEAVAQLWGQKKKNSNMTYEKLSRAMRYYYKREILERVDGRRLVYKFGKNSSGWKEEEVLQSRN
The settings on record: protein: recombinant; tags: N-terminal GST; dsDNA, one strand shown. The gist of the method: as §1

The target in another assay is CRX (Homo sapiens, UniProt O43186 1-299). The note with it: protein: recombinant; tags: N-terminal GST; dsDNA, one strand shown. In short, it runs like this:
as §1

The next assay concerns the target ETV1 (Homo sapiens, UniProt P50549 1-477). The note with it: protein: recombinant; tags: N-terminal GST; dsDNA, one strand shown. In short, it runs like this:
as §1

The next assay concerns the target T6, ERF (Homo sapiens, UniProt P50548 1-548).
T6 sequence: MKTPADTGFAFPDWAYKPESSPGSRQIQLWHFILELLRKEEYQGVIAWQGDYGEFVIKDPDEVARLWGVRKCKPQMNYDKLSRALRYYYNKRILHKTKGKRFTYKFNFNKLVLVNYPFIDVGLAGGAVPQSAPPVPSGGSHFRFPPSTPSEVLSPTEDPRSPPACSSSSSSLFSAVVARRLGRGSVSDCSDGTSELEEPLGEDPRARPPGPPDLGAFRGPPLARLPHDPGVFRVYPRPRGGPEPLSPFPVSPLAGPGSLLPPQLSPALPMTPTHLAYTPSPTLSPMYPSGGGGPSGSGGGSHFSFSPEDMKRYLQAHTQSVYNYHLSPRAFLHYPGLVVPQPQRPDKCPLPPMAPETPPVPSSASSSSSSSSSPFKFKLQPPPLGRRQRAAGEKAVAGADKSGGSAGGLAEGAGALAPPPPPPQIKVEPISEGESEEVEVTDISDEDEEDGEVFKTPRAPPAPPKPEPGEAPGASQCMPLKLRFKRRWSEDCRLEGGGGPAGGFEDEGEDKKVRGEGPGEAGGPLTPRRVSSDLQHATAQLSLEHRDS
The note with it: protein: recombinant; tags: N-terminal GST; dsDNA, one strand shown. In short, it runs like this:
as §1

In the next assay the target is T7, ETV3L (Homo sapiens, UniProt Q6ZN32 1-361).
T7 sequence: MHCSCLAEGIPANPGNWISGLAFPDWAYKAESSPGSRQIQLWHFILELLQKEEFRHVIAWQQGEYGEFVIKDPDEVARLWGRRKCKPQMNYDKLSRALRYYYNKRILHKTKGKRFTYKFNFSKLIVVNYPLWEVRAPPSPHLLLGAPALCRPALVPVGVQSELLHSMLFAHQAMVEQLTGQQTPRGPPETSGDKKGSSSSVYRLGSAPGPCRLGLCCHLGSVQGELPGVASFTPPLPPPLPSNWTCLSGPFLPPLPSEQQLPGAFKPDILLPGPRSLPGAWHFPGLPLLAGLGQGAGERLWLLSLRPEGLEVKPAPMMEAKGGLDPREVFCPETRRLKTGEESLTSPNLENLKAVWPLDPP
The settings on record: protein: recombinant; tags: N-terminal GST; dsDNA, one strand shown. In short, it runs like this:
as §1

A further assay deals with T8, ETS2 (Homo sapiens, UniProt P15036 1-469).
T8 sequence: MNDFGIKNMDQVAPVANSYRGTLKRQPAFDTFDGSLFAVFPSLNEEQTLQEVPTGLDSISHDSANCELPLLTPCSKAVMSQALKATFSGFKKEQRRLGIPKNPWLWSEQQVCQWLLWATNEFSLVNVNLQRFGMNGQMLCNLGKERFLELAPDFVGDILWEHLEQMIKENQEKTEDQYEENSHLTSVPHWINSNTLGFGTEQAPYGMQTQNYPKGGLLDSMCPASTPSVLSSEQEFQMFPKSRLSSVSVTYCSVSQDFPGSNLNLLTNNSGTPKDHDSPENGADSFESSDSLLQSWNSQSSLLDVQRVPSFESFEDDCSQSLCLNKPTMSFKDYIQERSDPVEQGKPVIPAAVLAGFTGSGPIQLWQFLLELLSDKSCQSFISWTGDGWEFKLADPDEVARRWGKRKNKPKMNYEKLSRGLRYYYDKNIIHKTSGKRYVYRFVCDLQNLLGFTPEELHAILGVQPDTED
The settings on record: protein: recombinant; tags: N-terminal GST; dsDNA, one strand shown. In short, it runs like this:
as §1

The target of the next assay is T9, SPDEF (Homo sapiens, UniProt O95238 1-335).
T9 sequence: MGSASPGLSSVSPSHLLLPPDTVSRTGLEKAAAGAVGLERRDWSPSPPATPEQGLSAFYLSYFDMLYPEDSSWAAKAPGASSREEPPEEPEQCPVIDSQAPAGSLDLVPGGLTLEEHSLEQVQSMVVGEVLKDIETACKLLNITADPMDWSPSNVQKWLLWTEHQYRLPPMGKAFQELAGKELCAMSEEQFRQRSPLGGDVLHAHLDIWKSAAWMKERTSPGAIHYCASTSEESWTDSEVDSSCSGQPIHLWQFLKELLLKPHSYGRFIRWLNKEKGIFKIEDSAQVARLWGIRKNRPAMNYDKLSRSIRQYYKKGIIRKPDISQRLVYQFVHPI
The note with it: protein: recombinant; tags: N-terminal GST; dsDNA, one strand shown. The gist of the method: as §1

The target in the next assay is T10, ETV7 (Homo sapiens, UniProt Q9Y603 1-341).
T10 sequence: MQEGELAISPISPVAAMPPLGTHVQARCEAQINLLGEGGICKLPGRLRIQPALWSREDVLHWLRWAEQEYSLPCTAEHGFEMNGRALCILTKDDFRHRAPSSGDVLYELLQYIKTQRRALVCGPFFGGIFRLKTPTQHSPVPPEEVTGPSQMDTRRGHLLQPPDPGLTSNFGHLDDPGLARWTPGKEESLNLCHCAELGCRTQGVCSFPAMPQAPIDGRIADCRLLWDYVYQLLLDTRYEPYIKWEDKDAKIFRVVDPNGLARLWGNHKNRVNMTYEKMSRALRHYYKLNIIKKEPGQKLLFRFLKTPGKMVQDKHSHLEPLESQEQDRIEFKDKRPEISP
The settings on record: protein: recombinant; tags: N-terminal GST; dsDNA, one strand shown. The gist of the method:
as §1

Another assay concerns the target T11, ELF5 (Homo sapiens, UniProt Q9UKW6-2 1-255).
T11 sequence: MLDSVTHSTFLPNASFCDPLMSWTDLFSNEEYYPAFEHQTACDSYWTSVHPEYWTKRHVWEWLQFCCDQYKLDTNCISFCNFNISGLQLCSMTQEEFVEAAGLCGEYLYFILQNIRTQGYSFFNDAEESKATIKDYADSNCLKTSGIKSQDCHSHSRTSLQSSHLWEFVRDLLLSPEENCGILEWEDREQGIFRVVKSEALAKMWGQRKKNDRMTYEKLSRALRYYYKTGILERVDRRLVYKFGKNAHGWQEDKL
The settings on record: protein: recombinant; tags: N-terminal GST; dsDNA, one strand shown. The gist of the method: as §1

The target in another assay is T12, ETV3 (Homo sapiens, UniProt P41162-2 1-143).
T12 sequence: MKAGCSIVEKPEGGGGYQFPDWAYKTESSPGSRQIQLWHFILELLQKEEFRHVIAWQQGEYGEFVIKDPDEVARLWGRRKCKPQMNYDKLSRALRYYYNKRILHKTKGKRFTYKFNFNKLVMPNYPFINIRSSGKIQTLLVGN
The settings on record: protein: recombinant; tags: N-terminal GST; dsDNA, one strand shown. The gist of the method: as §1

The next assay deals with ETV6 (Homo sapiens, UniProt P41212 1-452). The settings on record: protein: recombinant; tags: N-terminal GST; dsDNA, one strand shown. The gist of the method:
as §1

Chain of ETV1 (P50549 whole entry): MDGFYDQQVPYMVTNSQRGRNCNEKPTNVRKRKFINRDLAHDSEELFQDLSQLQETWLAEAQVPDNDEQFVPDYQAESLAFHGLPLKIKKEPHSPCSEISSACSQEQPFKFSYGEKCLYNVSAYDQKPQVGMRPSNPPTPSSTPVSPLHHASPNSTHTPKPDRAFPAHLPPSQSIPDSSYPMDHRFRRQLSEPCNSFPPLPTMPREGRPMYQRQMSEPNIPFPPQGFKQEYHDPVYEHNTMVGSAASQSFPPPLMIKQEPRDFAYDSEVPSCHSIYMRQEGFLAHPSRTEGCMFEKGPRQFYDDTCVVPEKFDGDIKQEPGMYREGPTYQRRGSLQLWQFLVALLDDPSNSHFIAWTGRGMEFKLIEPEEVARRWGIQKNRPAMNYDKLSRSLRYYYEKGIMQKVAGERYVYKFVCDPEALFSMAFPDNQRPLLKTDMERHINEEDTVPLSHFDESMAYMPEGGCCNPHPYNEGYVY
Chain of ETV6 (P41212 whole entry): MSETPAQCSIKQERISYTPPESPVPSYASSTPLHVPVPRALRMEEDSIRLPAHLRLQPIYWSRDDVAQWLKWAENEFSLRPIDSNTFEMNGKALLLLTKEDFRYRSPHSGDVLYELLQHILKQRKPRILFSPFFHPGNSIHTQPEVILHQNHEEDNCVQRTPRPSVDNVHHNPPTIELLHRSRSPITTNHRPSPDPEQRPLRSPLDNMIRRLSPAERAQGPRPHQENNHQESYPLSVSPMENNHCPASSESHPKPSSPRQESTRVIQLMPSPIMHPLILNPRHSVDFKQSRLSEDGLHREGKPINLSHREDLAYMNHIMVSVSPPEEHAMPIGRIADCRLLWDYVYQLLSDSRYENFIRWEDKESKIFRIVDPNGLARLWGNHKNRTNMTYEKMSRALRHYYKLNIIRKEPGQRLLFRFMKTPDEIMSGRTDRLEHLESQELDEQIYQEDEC
Chain of ELF4 (Q99607 whole entry): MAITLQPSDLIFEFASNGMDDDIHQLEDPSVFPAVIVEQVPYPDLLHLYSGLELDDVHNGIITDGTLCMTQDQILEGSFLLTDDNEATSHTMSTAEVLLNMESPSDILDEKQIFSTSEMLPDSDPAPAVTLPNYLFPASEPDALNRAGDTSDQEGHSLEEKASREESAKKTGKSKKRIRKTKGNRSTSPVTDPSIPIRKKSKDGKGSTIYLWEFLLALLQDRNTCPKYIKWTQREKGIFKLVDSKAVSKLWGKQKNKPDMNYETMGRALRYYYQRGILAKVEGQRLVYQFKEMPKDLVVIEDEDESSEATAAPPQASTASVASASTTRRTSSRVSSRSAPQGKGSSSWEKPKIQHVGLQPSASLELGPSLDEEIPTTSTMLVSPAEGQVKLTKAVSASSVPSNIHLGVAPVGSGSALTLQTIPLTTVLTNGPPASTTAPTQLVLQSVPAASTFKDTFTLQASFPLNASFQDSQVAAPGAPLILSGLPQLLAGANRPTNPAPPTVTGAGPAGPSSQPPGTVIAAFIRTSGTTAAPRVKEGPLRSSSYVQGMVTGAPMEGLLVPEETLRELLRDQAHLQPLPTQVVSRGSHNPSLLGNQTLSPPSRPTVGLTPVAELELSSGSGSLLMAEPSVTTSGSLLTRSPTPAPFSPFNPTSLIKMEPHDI
Chain of CRX (O43186 whole entry): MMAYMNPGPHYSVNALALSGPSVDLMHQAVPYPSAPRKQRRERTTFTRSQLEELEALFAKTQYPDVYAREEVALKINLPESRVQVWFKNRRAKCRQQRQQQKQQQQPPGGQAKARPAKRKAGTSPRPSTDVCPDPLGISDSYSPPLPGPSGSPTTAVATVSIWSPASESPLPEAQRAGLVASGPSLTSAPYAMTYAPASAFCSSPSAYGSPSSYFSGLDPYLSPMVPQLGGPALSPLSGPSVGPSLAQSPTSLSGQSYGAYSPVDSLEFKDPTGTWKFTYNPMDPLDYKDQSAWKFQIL
Chain of HSF1 (Q00613 whole entry): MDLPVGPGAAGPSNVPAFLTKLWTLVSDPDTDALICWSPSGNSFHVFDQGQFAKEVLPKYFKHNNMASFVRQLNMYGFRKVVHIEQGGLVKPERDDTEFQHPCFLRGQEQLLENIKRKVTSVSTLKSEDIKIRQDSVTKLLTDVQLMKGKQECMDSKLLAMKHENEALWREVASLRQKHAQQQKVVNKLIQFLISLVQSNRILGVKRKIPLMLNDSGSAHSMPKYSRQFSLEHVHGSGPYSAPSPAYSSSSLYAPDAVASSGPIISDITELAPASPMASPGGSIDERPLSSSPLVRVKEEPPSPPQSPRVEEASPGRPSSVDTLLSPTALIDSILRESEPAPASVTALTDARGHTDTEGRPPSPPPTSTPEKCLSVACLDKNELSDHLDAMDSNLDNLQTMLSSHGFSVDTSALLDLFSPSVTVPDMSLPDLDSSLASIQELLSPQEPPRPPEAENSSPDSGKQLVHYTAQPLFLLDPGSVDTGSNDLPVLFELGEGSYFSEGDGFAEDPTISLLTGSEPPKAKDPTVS
Chain of ETV5 (P41161 whole entry): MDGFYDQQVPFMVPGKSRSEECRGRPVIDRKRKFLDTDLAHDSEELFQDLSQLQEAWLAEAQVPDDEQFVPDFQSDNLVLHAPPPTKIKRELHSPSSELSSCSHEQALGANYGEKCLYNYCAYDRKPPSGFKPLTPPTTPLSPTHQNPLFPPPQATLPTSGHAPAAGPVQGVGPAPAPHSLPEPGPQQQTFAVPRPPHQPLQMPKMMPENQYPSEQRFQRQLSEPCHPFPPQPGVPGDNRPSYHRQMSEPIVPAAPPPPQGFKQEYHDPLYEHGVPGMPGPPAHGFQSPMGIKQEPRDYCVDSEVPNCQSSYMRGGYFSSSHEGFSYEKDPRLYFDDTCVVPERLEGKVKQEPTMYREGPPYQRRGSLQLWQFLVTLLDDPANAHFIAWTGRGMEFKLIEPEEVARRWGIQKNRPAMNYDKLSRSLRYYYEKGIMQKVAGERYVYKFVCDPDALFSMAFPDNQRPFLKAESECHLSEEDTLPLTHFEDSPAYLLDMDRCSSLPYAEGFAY

With TTCTCA, the binding signal in the assay with FEV was 1.3 fold enrichment (6-mer frequency, TF over GST control); with ETV5, 1.33 fold enrichment (6-mer frequency, TF over GST control); with HSF1, 1.65 fold enrichment (6-mer frequency, TF over GST control); with SPIC, 1.5 fold enrichment (6-mer frequency, TF over GST control); in the assay with ELF4, 1.27 fold enrichment (6-mer frequency, TF over GST control); with ELK4, 1.34 fold enrichment (6-mer frequency, TF over GST control). In addition, the binding signal in the assay with ETV2 was 1.32 fold enrichment (6-mer frequency, TF over GST control); with ELF3, 1.39 fold enrichment (6-mer frequency, TF over GST control); with CRX, 1.34 fold enrichment (6-mer frequency, TF over GST control); with ETV1 it was 1.35 fold enrichment (6-mer frequency, TF over GST control); in the assay with ERF, 1.21 fold enrichment (6-mer frequency, TF over GST control); in the assay with ETV3L it was 1.23 fold enrichment (6-mer frequency, TF over GST control). Moreover, the binding signal with ETS2 was 1.21 fold enrichment (6-mer frequency, TF over GST control); with SPDEF it was 1.17 fold enrichment (6-mer frequency, TF over GST control); with ETV7 it was 1.26 fold enrichment (6-mer frequency, TF over GST control); with ELF5, 1.23 fold enrichment (6-mer frequency, TF over GST control); with ETV3, 1.34 fold enrichment (6-mer frequency, TF over GST control); with ETV6, 1.26 fold enrichment (6-mer frequency, TF over GST control).

The values above are taken from publication PMC7862700, “An all-to-all approach to the identification of sequence-specific readers for epigenetic DNA modifications on cytosine”.
